# How the values were obtained:
# Test in all cases: DAPPL (digital affinity profiling via proximity ligation, sequencing); 10 mM Tris-HCl pH 7.5, 50 mM NaCl, 1 mM DTT, 4% glycerol, room temperature, 30 min; GST-TFs on glutathione beads, 16-mer random dsDNA library, 0.1% formaldehyde crosslink after washing; high values mean tight binding
# Conditions in all cases: protein: recombinant; tags: N-terminal GST; dsDNA, one strand shown
# FEV = target: T1, FEV (Homo sapiens, UniProt Q99581 1-238)
# T1 sequence: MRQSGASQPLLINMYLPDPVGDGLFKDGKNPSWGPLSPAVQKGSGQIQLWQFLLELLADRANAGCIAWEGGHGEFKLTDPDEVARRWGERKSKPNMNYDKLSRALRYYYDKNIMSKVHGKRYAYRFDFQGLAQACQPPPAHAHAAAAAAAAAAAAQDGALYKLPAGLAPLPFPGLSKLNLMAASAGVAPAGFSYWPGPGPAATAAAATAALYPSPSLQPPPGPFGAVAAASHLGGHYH
# Method in brief: (§1)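 Binding signal is given per hexamer as its read frequency for a factor divided by its frequency in the tag-only sample. GST-fused human transcription factors were expressed in yeast, captured on glutathione beads, barcoded with DNA and pooled with that sample, then incubated with 200 nmole of a 16-mer random double-stranded DNA library in Tris/NaCl/DTT/glycerol buffer for 30 min at room temperature. The pools were then washed, crosslinked, proximity-ligated, amplified by PCR and sequenced on an Illumina NextSeq500.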
# ETV5 = ETV5 (Homo sapiens, UniProt P41161 1-510)
# ETV5, sequence (P41161 whole entry): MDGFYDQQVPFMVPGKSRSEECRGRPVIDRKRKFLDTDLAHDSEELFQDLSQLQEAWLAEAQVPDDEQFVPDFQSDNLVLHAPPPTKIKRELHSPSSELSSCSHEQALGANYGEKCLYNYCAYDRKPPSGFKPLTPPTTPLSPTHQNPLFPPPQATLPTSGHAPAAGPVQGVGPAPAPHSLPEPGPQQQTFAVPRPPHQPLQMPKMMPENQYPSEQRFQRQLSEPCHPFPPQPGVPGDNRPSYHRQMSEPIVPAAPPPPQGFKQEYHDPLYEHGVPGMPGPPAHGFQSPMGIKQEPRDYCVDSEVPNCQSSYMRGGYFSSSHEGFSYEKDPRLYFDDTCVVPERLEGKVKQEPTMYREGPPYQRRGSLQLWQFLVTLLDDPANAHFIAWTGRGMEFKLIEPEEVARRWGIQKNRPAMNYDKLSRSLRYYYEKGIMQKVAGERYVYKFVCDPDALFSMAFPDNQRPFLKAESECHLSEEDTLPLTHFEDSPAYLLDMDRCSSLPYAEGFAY
# Method in brief: as §1
# SPIC = target: T2, SPIC (Homo sapiens, UniProt Q8N5J4 1-248)
# T2 sequence: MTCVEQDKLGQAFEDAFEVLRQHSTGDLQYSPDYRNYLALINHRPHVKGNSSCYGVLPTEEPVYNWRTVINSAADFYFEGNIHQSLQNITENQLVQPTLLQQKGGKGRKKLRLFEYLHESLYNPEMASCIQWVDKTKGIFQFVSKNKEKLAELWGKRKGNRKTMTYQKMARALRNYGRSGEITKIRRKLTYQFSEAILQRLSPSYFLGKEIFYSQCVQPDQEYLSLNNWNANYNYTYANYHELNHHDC
# Method in brief: as §1
# ELF4 = ELF4 (Homo sapiens, UniProt Q99607 1-663)
# ELF4, sequence (Q99607 whole entry): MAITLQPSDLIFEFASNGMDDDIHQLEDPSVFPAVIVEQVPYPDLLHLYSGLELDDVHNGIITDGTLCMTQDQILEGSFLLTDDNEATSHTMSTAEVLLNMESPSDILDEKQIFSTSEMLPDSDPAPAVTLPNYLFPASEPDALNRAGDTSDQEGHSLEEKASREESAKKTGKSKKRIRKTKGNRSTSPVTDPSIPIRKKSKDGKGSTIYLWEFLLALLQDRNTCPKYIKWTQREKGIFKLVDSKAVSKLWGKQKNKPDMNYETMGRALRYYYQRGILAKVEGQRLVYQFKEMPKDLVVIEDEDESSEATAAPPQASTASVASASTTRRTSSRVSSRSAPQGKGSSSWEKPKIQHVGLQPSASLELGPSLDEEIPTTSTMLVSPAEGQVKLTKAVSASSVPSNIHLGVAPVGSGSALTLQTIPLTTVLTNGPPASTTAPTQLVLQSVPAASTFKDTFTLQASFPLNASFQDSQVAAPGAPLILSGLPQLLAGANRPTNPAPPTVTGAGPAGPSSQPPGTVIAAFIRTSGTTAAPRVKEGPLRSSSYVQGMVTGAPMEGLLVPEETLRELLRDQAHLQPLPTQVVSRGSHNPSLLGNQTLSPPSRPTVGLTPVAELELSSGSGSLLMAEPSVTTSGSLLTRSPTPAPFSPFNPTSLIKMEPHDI
# Method in brief: as §1
# ELK4 = target: T3, ELK4 (Homo sapiens, UniProt P28324-2 1-405)
# T3 sequence: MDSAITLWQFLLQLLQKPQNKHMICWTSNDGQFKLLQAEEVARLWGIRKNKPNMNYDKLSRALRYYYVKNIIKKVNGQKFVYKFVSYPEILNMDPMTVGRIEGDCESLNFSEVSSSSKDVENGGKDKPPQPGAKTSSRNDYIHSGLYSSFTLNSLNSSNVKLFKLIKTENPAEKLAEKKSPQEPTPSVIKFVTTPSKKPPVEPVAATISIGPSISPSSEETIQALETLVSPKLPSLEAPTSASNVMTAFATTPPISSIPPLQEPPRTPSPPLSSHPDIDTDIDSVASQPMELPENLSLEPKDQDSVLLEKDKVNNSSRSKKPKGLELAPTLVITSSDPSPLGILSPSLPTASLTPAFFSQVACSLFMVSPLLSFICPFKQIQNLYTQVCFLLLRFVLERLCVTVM
# Method in brief: as §1
# ETV2 = target: T4, ETV2 (Homo sapiens, UniProt O00321 1-342)
# T4 sequence: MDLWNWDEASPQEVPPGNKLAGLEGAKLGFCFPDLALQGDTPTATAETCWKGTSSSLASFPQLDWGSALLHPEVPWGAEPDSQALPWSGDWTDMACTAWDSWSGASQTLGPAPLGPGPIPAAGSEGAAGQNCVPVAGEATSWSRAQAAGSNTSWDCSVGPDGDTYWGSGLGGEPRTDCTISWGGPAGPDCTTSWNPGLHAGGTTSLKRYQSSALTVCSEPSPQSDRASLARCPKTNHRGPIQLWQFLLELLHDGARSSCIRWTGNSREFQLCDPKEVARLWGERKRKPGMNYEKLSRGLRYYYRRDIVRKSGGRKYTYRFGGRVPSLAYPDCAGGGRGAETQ
# Method in brief: as §1
# ELF3 = target: T5, ELF3 (Homo sapiens, UniProt P78545 1-371)
# T5 sequence: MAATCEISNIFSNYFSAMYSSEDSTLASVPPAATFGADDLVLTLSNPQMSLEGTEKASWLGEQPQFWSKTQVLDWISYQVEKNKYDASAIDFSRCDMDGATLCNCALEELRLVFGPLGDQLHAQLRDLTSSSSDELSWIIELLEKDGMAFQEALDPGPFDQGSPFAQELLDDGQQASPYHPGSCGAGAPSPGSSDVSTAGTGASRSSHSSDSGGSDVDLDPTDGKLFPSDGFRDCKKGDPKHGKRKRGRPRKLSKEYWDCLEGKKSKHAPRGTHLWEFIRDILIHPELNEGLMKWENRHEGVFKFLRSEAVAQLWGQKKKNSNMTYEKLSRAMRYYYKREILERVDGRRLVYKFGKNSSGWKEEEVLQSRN
# Method in brief: as §1
# ETV1 = ETV1 (Homo sapiens, UniProt P50549 1-477)
# ETV1, sequence (P50549 whole entry): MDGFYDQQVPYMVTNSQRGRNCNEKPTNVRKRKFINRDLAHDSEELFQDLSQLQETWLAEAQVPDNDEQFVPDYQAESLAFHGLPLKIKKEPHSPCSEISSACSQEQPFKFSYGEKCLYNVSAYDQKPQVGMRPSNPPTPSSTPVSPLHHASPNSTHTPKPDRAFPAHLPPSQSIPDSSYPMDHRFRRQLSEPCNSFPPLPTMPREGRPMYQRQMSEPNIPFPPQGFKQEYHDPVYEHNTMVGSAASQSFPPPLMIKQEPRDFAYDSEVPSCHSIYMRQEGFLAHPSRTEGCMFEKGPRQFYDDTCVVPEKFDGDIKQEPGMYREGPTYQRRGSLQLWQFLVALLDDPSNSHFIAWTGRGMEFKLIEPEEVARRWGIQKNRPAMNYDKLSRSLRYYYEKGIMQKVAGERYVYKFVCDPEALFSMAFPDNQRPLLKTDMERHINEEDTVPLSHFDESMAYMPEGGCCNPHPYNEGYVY
# Method in brief: as §1
# ERF = target: T6, ERF (Homo sapiens, UniProt P50548 1-548)
# T6 sequence: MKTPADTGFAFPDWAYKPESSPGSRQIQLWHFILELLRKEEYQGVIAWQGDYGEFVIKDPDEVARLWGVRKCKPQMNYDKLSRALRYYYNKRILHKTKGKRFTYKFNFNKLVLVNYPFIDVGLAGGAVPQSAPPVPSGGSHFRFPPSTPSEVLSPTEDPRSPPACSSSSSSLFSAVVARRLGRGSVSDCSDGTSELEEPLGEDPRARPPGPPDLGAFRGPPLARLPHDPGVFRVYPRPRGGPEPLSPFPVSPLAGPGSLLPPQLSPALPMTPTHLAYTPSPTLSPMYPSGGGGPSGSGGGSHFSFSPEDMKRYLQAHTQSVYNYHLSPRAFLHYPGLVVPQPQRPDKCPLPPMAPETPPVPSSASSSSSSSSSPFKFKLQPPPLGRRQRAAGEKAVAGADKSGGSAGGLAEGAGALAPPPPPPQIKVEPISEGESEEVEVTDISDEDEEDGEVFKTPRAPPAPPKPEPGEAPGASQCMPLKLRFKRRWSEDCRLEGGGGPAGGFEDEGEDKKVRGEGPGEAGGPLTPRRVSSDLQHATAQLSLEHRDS
# Method in brief: as §1
# ETV3L = target: T7, ETV3L (Homo sapiens, UniProt Q6ZN32 1-361)
# T7 sequence: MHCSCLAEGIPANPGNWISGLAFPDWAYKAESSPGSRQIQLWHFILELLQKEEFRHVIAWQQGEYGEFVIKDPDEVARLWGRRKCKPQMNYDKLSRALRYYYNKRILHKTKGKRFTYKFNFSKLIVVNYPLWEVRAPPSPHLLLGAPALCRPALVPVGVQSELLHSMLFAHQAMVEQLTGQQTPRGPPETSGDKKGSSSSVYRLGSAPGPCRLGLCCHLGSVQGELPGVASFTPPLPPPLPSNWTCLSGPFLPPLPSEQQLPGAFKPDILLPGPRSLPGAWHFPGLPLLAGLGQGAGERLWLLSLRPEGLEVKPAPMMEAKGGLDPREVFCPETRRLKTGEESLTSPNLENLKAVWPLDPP
# Method in brief: as §1
# ETS2 = target: T8, ETS2 (Homo sapiens, UniProt P15036 1-469)
# T8 sequence: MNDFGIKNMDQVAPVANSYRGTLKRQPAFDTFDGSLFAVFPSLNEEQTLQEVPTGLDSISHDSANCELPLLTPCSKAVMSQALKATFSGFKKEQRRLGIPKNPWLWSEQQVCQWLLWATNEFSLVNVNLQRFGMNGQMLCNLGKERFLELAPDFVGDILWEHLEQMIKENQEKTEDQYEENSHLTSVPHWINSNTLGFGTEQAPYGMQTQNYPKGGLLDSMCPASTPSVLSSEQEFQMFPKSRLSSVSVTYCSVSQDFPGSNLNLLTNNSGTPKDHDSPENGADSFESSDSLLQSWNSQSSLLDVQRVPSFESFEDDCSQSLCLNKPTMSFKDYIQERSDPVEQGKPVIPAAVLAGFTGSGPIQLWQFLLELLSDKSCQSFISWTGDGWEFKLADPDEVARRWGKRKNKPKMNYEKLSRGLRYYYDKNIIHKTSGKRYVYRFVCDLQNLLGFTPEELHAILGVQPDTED
# Method in brief: as §1
# SPDEF = target: T9, SPDEF (Homo sapiens, UniProt O95238 1-335)
# T9 sequence: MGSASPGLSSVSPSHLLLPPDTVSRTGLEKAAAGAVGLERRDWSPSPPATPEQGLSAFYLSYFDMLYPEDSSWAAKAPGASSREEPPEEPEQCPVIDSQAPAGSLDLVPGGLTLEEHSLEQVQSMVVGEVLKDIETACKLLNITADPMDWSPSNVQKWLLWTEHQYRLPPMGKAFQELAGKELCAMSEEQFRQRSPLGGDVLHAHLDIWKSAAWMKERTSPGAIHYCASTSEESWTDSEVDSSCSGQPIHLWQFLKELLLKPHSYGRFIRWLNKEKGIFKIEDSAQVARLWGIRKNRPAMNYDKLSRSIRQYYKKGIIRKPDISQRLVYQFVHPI
# Method in brief: as §1
# ETV7 = target: T10, ETV7 (Homo sapiens, UniProt Q9Y603 1-341)
# T10 sequence: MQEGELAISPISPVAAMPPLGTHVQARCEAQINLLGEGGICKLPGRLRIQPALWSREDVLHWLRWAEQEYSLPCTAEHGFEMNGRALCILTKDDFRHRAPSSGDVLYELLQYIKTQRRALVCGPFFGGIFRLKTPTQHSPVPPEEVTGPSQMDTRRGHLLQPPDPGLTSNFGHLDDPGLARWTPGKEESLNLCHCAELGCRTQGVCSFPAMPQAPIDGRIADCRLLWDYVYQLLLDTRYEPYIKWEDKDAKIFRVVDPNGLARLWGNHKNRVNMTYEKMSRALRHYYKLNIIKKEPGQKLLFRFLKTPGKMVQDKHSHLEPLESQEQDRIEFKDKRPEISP
# Method in brief: as §1
# ELF5 = target: T11, ELF5 (Homo sapiens, UniProt Q9UKW6-2 1-255)
# T11 sequence: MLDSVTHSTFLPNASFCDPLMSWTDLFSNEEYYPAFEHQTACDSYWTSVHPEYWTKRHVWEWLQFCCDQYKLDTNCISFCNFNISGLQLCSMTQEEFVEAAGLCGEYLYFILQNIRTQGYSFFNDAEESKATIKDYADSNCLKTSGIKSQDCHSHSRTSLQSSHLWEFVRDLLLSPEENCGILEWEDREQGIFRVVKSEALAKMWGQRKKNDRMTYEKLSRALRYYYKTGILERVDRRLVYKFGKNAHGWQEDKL
# Method in brief: as §1
# ETV3 = target: T12, ETV3 (Homo sapiens, UniProt P41162-2 1-143)
# T12 sequence: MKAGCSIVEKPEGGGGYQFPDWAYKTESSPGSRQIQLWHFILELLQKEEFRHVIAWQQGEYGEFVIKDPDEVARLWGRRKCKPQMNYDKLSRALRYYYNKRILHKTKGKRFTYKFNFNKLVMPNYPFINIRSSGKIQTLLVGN
# Method in brief: as §1
# ETV6 = ETV6 (Homo sapiens, UniProt P41212 1-452)
# ETV6, sequence (P41212 whole entry): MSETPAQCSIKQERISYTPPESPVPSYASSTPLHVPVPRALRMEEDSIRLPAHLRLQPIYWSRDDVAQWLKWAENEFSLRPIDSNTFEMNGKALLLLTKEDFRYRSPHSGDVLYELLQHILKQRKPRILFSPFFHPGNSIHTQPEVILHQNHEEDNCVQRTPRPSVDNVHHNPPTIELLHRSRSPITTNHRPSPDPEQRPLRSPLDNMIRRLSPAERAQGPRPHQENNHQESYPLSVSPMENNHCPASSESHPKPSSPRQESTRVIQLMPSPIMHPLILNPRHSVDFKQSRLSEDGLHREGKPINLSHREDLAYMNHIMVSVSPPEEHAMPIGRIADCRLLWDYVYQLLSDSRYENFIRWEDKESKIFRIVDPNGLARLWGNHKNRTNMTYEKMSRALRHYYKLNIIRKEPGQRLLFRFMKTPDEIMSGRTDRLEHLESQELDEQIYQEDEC
# Method in brief: as §1
sequence,measurement,setting,value
ACATTG,binding signal,FEV,"1.12 fold enrichment (6-mer frequency, TF over GST control)"
same,binding signal,ETV5,"1.09 fold enrichment (6-mer frequency, TF over GST control)"
same,binding signal,SPIC,"1.18 fold enrichment (6-mer frequency, TF over GST control)"
same,binding signal,ELF4,"1.12 fold enrichment (6-mer frequency, TF over GST control)"
same,binding signal,ELK4,"1.19 fold enrichment (6-mer frequency, TF over GST control)"
same,binding signal,ETV2,"1.09 fold enrichment (6-mer frequency, TF over GST control)"
same,binding signal,ELF3,"1.25 fold enrichment (6-mer frequency, TF over GST control)"
same,binding signal,ETV1,"1.19 fold enrichment (6-mer frequency, TF over GST control)"
same,binding signal,ERF,"1.26 fold enrichment (6-mer frequency, TF over GST control)"
same,binding signal,ETV3L,"1.18 fold enrichment (6-mer frequency, TF over GST control)"
same,binding signal,ETS2,"1.17 fold enrichment (6-mer frequency, TF over GST control)"
same,binding signal,SPDEF,"1.12 fold enrichment (6-mer frequency, TF over GST control)"
same,binding signal,ETV7,"1.2 fold enrichment (6-mer frequency, TF over GST control)"
same,binding signal,ELF5,"1.07 fold enrichment (6-mer frequency, TF over GST control)"
same,binding signal,ETV3,"1.1 fold enrichment (6-mer frequency, TF over GST control)"
same,binding signal,ETV6,"1.21 fold enrichment (6-mer frequency, TF over GST control)"
